# Data reported in PubChem BioAssay AID686978 (National Center for Advancing Translational Sciences (NCATS), 2013).
# Hit rate of the full screen: of about 420,000 compounds, about 64,000 (15%) were called active. Not shown: some 27% with an inconclusive outcome. A selection follows. Unmarked numbers belong to inactive results. The call rests on the fitted dose curve; in most records, active means well fitted inhibition curve with a large enough effect; inconclusive means small, poorly fitted or top-dose-only effect; inactive means flat fitted curve, though single readings scatter.
# Experiment: qHTS for Inhibitors of human tyrosyl-DNA phosphodiesterase 1 (TDP1): qHTS in cells in absence of CPT; further: nearly all actives have a fitted effect of over 55% in size
# Details: DT40 Tdp1-/- hTDP1 cells, no CPT, ATP luminescence, 48 h; activity change, negative = growth inhibition: at 46.2 µM (top of the series)
# Method in brief: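 Chicken DT40 Tdp1-/- cells stably complemented with human TDP1 were seeded at 400 cells/well with DMSO in place of 20 nM camptothecin. After compound pinning, cells grew at least 48 hr at 37 °C; viability read by CellTiter-Glo luminescence.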
# On the % scale 0 is the no-effect control and ±100 the full control effect; potency means the concentration at half of the fitted maximal effect.
SMILES,"activity change, negative = growth inhibition",Potency
COC(=O)CN1C(=O)N/C(=C/c2ccc(OC)c(C)c2OC)C1=O,0.0276%,
COc1ccccc1/C=N\Nc1cc(C)nc(-n2nc(C)cc2C)n1,,5.17 µM (active)
O=S(=O)(Cc1nnnn1-c1ccccc1)c1ccccc1,30.9%,
CC1CCCC(NC(=O)COC(=O)c2ccccc2C(=O)N(C)C2CCCCC2)C1C (configuration not stated),,14.6 µM (active)
CCCCN(C(=O)c1cccc(N2C(=O)c3ccccc3C2=O)c1)c1c(N)n(CCCC)c(=O)[nH]c1=O,17.5%,
COC(=O)C1=C(C)N(c2ccc(C)cc2)/C(=C/c2ccc(O)cc2)C1=O,,20.6 µM (active)
Cc1c(C#N)c2ncn(CC#N)c(=O)c2n1-c1ccccc1,-2.44%,
CN(C)CCNC(=O)C(C(=O)c1ccccc1)n1ccccc1=O (configuration not stated),-6.39%,
Cn1c(C(=O)OC(C(=O)NC2CCCCC2)c2ccccn2)cc2sccc21 (configuration not stated),-19.1%,
Cc1cc(O)ccc1-c1cnc2ccccc2n1,-24.8%,
CC(C)C(c1nnnn1C(C)(C)C)N1CCN(Cc2cccnc2)CC1 (configuration not stated),8.15%,
CCCNC(=O)c1onc(CSc2ccc(F)cc2)c1C(=O)NC(C)C,-18.8%,
Cc1ccc2c(c1)N(C(=O)CCC(=O)NCc1cccnc1)CCO2,-4.05%,
CCC1NC(=O)c2cccnc2-n2c1nc1ccc(C)cc1c2=O (configuration not stated),3.31%,
O=c1c(-c2cccs2)nc2cnc(Oc3ccccc3)nc2n1-c1ccccc1,-6.07%,
Cc1ccc(C(=O)COC(=O)c2cccc(N3C(=O)c4c(C)nc5ccccc5c4C3=O)c2)cc1C,14.6%,
COc1ccccc1-n1ccnc1SCC(=O)NC(C)(C)C,-15.4%,
Cc1ccc(OCCCC(=O)N2CCOCC2)c(C)c1,-20%,
CCCN(c1ccc(C(C)C)cc1)S(=O)(=O)c1c(C)[nH]c(=O)[nH]c1=O,-9.18%,
Cc1ccc(C(=O)O)cc1-c1ccc(/C=C2\SC(=O)N(CC(=O)Nc3ccc4c(c3)OCO4)C2=O)o1,-0.216%,
Cc1ccc(C2(C)NC(=O)N(CC(=O)N3CC(=O)Nc4ccccc43)C2=O)cc1 (configuration not stated),-4.34%,
CCOc1ccc(-n2c(O)c(/C=N/Nc3nc(C)cc(C)n3)c3ccccc3c2=O)cc1,,3.26 µM (active)
COC(=O)c1sc(N)c(C(=O)OC)c1COC(=O)CNS(=O)(=O)c1ccc(C)cc1,3.93%,

SMILES,"activity change, negative = growth inhibition",Potency
COc1ccc(C(=O)NC2CC(C)(C)NC(C)(C)C2)cc1OC,-0.888%,
Cn1c2c(c(=O)n(C)c1=O)[C@@H]1c3c(ccc4ccccc34)OC[C@@H]1CO2,10.5%,
O=C(Nc1cccc(Cl)c1)c1cc([N+](=O)[O-])ccc1N1CCN(CCO)CC1,-10.6%,
CCN(CC)C(=O)[C@H]1C[C@H](CC(=O)NCC23CC4CC(CC(C4)C2)C3)C(=O)N2CCc3c([nH]c4cc(CCC(=O)N(C)C)ccc34)[C@]12C,,18.4 µM (active)
O=C(COc1ccc2oc3c(c2c1)CCCC3)Nc1ccccn1,-15.6%,
CCOC(=O)C1CCCN(C(=O)CSc2nnc3nc(C)cc(C)n23)C1 (configuration not stated),,20.6 µM (active)
O=C(NNC(=O)c1cnccc1C(F)(F)F)c1ccc(Cl)cc1,-14.1%,
CN1/C(=C\C=C2\N=C(c3ccc(F)cc3)OC2=O)C(C)(C)c2ccccc21,,23.1 µM (active)
Oc1ccc(Br)cc1/C=N/Nc1ccccn1,,3.66 µM (active)
Cc1ccc(-c2cc(C(=O)N/N=C/C=C/c3ccccc3)n[nH]2)o1,-12.2%,
CC(C)Sc1nnc([C@H](Cc2ccccc2)NC(=O)OC(C)(C)C)o1,-15.6%,
CCOc1ccc(C(CC(=O)O)NC(=O)COc2ccccc2)cc1 (configuration not stated),-10%,
COc1cccc(CNc2nc(NCc3ccccc3OC)nc3ccsc23)c1,,9.2 µM (active)
COc1ccc(N=Nc2c(-c3ccc(OC)cc3)[nH]oc2=O)cc1,-12.5%,
COc1ccc(OC)c(S(=O)(=O)Nc2c(C)nn(C)c2C)c1,18.5%,
CC(=O)Nc1ccc(NC(=O)CSc2nnc3c4cc(Br)ccc4n(C)c3n2)cc1,-18.7%,
O=C(Nc1cnccn1)c1cccnc1,5.01%,
O=S(=O)(Nc1ncnc2sccc12)c1cccc(F)c1,-22.3%,
O=C(COc1ccccc1[N+](=O)[O-])N/N=C/c1ccc[nH]1,-15.9%,
Cn1cc(CN2CCC(C(O)CCc3ccccc3)CC2)c(-c2ccccc2F)n1 (configuration not stated),-15.1%,
O=C(Nc1cccc(C(F)(F)F)c1)c1cnccn1,9.25%,
Cc1ccc(Cn2c(SCC(=O)N/N=C/c3ccccc3OCC(=O)O)nc3ccccc32)cc1,13%,
CCOc1cc(C=NNC(=O)CCCC(=O)NN=Cc2ccc(O)c(OCC)c2)ccc1O,-3.64%,

SMILES,"activity change, negative = growth inhibition",Potency
Cc1ccc(-n2ncc3c(=O)n(-c4ccc(C)c(C)c4)c(-c4ccco4)nc32)cc1,,18.4 µM (active)
O=C(c1cn(CC2CCCN(Cc3cc4ccccc4s3)C2)nn1)N1CCCC1 (configuration not stated),-9.65%,
[2H]C(CCOS(N)(=O)=O)c1ccccc1 (configuration not stated),-7.22%,
CCOC(=O)C1CCCN(C(=O)c2ccc3c(c2)sc2nc(-c4ccc(CC)cc4)cn23)C1 (configuration not stated),,5.17 µM (active)
O=C(N/N=C/c1ccccc1O)/C(=C/c1ccccc1)CCO,,5.17 µM (active)
CCn1c(SCC(=O)NC2=NCCS2)nnc1C(C)NC(=O)c1ccccc1F (configuration not stated),-2.37%,
CCN(CC)S(=O)(=O)c1ccc(OC)c(NC(=O)CCc2c(C)noc2C)c1,12.1%,
Nc1cc(=O)nc(SCc2ccccc2)n1Cc1ccco1,-21.7%,
CN(c1nc2ccccc2n2c(-c3ccco3)nnc12)S(=O)(=O)c1ccccc1,-12.7%,
COc1cccc(C(=O)c2cc3ccc(O)cc3oc2=O)c1,-21.7%,
O=C(NCc1ccccc1)c1cc(-c2cccc(Cl)c2)on1,-15.6%,
Nc1ccccc1C(=O)NC1CCCCNC1=O (configuration not stated),-4.17%,
O=C(O)c1ccc(NC(=O)C2CCCCC2)cc1,-7.37%,
COc1cc2[nH]c(=S)n(CCN3CCCCC3C)c(=O)c2cc1OC (configuration not stated),-19.2%,
Cc1ccc(S(=O)(=O)NCCC(=O)Nc2cccc(S(N)(=O)=O)c2)cc1C,-7.74%,
COc1ccc(-n2c(C)nc3c(cnn3-c3ccc(F)cc3)c2=O)cc1,,16.4 µM (active)
CCn1nc(C)c(CNC(=O)C2CCC(=O)N(Cc3cccc(F)c3)C2)c1C (configuration not stated),-2.49%,
O=C(O)CCCCCCCCCC[n+]1ccccc1,23%,
Nc1c(C(=O)Nc2ccc3c(c2)OCCO3)nnn1Cc1ccccc1,-27.2%,
O=C(CSc1nc2ccccc2c(=O)n1-c1ccc(F)cc1)NC1CC1,16.1%,
O=C(O)c1cc2ccccc2c(=O)s1,-6.59%,
CN(C(=O)CSc1nnc(Nc2ccccc2)s1)C1CCS(=O)(=O)C1 (configuration not stated),-10.7%,
CCCc1cc(=O)[nH]c(SCC(=O)Nc2ccc(S(=O)(=O)N3CCCC3)cc2)n1,-2.47%,

SMILES,"activity change, negative = growth inhibition",Potency
COC(=O)[C@]12CCCCC=C1N(CCC1=CCCCC1)C(=O)[C@H](CC(=O)N1CCSCC1)C2,,16.4 µM (active)
COc1ccccc1NC(=O)C1CCN(C(=O)c2ccc(C(C)(C)C)cc2)CC1,,16.4 µM (active)
CC(C)(C)C(=O)CSc1ccc(S(=O)(=O)N2CCCC2)cn1,-12%,
Cc1[nH]c2ccc(C(=O)N3CCN(C)CC3)cc2c1C,-6.28%,
CN1C(=O)C2(OCCCO2)c2cc(Cl)ccc21,7.23%,
CCN(CC)CCn1c2ccc(Cl)cc2c2nc(C)sc21,,23.1 µM (active)
Nc1nc2c(Br)ccc(Br)c2cc1C(=O)NCCc1ccccc1,-24.4%,
C#Cc1cc(N2CCN(C(=O)c3ccoc3)CC2)n2nc(-c3cccc(Cl)c3)cc2n1,,5.8 µM (active)
O=C(COc1ccc(S(=O)(=O)Nc2cccc(C(F)(F)F)c2)cc1)N1CCOCC1,-13.8%,
CC(Sc1nnc(-c2cccs2)n1C1CC1)C(=O)NCC1CCCO1 (configuration not stated),-3.43%,
NS(=O)(=O)c1ccc(CCNS(=O)(=O)c2cccc3cccnc23)cc1,2.4%,
Cc1ccc2c(cnn2C(=O)CCC(=O)NC2CCCC2)c1,-21.2%,
O=C(Nc1ccc2c(c1)OCCO2)c1cnccn1,-11.3%,
COc1ccc(S(=O)(=O)N(CC(=O)N/N=C/c2ccccc2C(=O)O)c2ccccc2OC)cc1,8.49%,
Cc1ccc(/C=C/C(=O)OCC(=O)Nc2cccnc2Cl)cc1,6.96%,
CCc1ccc(NC(=O)CSc2nnc(-c3cnccn3)n2Cc2ccco2)cc1,-21.8%,
NC(=O)CCN1CCN(S(=O)(=O)/C=C/c2ccccc2)CC1,-3.19%,
Cc1cccc(NC(=S)N2CCC(C(=O)c3ccc(F)cc3)CC2)c1,,13 µM (active)
CC1CCCCN1S(=O)(=O)c1ccc(F)c(C(=O)Nc2ccccc2C(F)(F)F)c1 (configuration not stated),,18.4 µM (active)
Cc1ccc(/C=N/NC(=O)C2=NNC(c3ccccc3)(c3ccccc3)C2)c(O)c1,,4.11 µM (active)
O=c1[nH]c2c(c(=O)n1Cc1ccccc1)CCC2,-29.1%,
Cc1cc(C(C)(C)C)oc1C(=O)N(CC(=O)NC1CCCC1)Cc1ccc(Cl)cc1,,14.1 µM (active)
COc1ccc(C(=O)NC(C)c2nccs2)cc1OC1CCN(C(C)C)CC1 (configuration not stated),13.2%,

SMILES,"activity change, negative = growth inhibition",Potency
Oc1ccc(-c2nncn2-c2ccccc2)cc1,-19%,
O=C(CN1C(=O)NC2(CCCCC2)C1=O)NCCc1c[nH]c2ccccc12,-15.7%,
CCOc1ccc(CCNC(=O)c2csc3c2CCCCC3)cc1,-23.6%,
O=c1c(-c2ccccc2)coc2c(CN3CCOCC3)c(O)ccc12,-9.85%,
Cc1cccc(C(=O)OCC(=O)Nc2ccc(F)cc2)c1,-23.4%,
O=C(CN(Cc1ccccc1)C(=O)c1ccc2c(c1)OCCO2)NCc1ccc2c(c1)OCO2,-23.2%,
COc1cccc(-c2nnc(NC(=O)c3ccc(S(=O)(=O)N(CC(C)C)CC(C)C)cc3)o2)c1,,4.61 µM (active)
CCOC(=O)N1CCN(C(=O)CSc2nc(=O)n3cccc(C)c3n2)CC1,13.5%,
CC(C)=CCN1CCN(Cc2ccc(Oc3ncccn3)cc2)CC1CCO (configuration not stated),-1.59%,
O=C(O)c1ccccc1C(=O)Nc1nc(-c2ccccc2)cs1,-0.805%,
COc1ccc(S(=O)(=O)NCc2ccc(C(=O)N(C)Cc3ccco3)cc2)cc1,-14.6%,
Cn1nccc1CNC(=O)c1ccnn1C,8.62%,
CCc1c(C)c2ccc(OC3CCCCC3=O)cc2oc1=O (configuration not stated),10.1%,
O=S1(=O)CC(N2CCN(CCO)CC2)CN1C1CCCC1 (configuration not stated),-2.44%,
COc1ccccc1C(CNC(=O)c1cccc(NS(=O)(=O)c2ccc(Br)cc2)c1)N(C)C (configuration not stated),,18.4 µM (active)
Cc1c(Cl)cccc1NC(=O)NCc1ccc(C)n1C,-1.46%,
Cc1ccc(S(=O)(=O)N(CC(=O)Nc2cccc([N+](=O)[O-])c2)Cc2ccc(Cl)cc2)cc1,,25.9 µM (active)
CCOC(=O)c1c(/N=C/C2C(=O)CC(C)(C)CC2=O)sc(C)c1C,-3.59%,
O=C(COC(=O)Cc1ccc(Br)cc1)Nc1ccc(N2CCOCC2)cc1,10%,
O=C(/C=C/[C@H]1O[C@@H](n2cnc3c(NC(=O)c4ccccc4)ncnc32)[C@H](O)[C@@H]1O)NCc1ccccc1,-11.2%,
